This is a sample that favours compounds with a hit; in the whole collection about 3% have one here.
Nrf2 ARE act: qHTS of Nrf2 Activators; 410,000 compounds, 0.31% hits; AID 624171, 2012; AREc32 ARE-luciferase reporter (MCF7-derived line), luminescence, 24 h; Potency, µM (highest dose often 46.1 µM), for inactives: at the top dose activation, most hits filed as activators; note: % of control where 0% means no effect; nearly all actives have a fitted effect of over 65% in size
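Luminescent ARE reporter assay in AREc32_Fluc cells: overnight plating at 37 deg C, 24 hr compound incubation, Steady-Glo added, 30 min RT before reading.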
TrxR1 inh: qHTS Assay for Inhibitors of Mammalian Selenoprotein Thioredoxin Reductase 1 (TrxR1): qHTS | recombinant rTrxR1, NADPH fluorescence consumption, selenite substrate | 390,000 compounds, 1% hits | Potency, µM (doses to about 114 µM), inactives show at the highest dose activity change, negative = inhibition, actives largely listed as inhibitors | Thioredoxin reductase 1, cytoplasmic (Rattus norvegicus), O89049; note: % is set by controls: 0 for no effect and ±100 for the full control effect; nearly all actives have a fitted effect of over 65% in size
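Rat TrxR1 (90 nM in the dispensed reagent) was pre-reduced with 400 uM NADPH for 5 min at room temperature, then incubated with compound for 15 min. After 400 uM selenite was added, NADPH fluorescence (Ex 340/Em 450 nm) was followed for 8 min.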
A549 tox: Nrf2 qHTS screen for inhibitors: counterscreen for cytotoxicity | A549 ARE-Fluc cells, CellTiter-Fluor viability, 18-24 h | Potency, µM (series often up to 46 µM), for inactives: at the top dose activity change, negative = cytotoxicity, hits mostly inhibitors | 390,000 compounds, 0.16% hits; note: % is set by controls: 0 for no effect and ±100 for the full control effect
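A549 ARE_Fluc cells in 5% FBS OPTI-MEM were exposed to compounds in concentration-response for 18-24 h at 37 deg C. Viability was read by CellTiter-Fluor fluorescence (Ex 405/Em 525) after 30 min, before the luciferase read.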
Nrf2 inh: Nrf2 qHTS screen for inhibitors; Potency, µM (series often up to 46 µM), inactives show at the top dose activity change, negative = inhibition, most hits filed as inhibitors; A549 ARE-Fluc reporter, luciferase luminescence, 18-24 h; AID 504444, 2011; 360,000 compounds, 2.1% hits; note: % is set by controls: 0 for no effect and ±100 for the full control effect; nearly all actives have a fitted effect of over 60% in size
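A549 ARE_Fluc cells, 5000/well, 5% FBS OPTI-MEM; compounds in dose-response, 18-24 h at 37 °C/5% CO2; CellTiter-Fluor viability read (Ex 405/Em 525), then BugLite luciferase luminescence = Nrf2 activity.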
GALK inhibitor: qHTS Assay for Inhibitors of Human Galactokinase (GALK); Purified GALK, Kinase-Glo residual ATP luminescence; 270,000 compounds, 0.007% hits; AID 1868, 2009; Potency, µM (doses to about 57.5 µM), for inactives: top-dose activity change, negative = inhibition, actives largely listed as inhibitors; note: % is set by controls: 0 for no effect and ±100 for the full control effect
Target sequence (P51570 whole entry, looked up): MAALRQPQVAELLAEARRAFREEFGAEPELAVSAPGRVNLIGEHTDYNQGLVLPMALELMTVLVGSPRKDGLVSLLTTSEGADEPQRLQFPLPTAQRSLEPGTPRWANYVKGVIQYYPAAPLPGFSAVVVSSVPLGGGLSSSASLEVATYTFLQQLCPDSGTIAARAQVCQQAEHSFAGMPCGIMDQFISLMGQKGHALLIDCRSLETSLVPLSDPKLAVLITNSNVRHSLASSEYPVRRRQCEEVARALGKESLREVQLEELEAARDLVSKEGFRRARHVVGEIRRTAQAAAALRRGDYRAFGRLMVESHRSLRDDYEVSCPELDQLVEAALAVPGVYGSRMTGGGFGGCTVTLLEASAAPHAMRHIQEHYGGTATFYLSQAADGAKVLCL
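Quantitative HTS: GALK 5 nM, ATP 35 uM, galactose 100 uM, 1 h room temperature, then luciferase-based ATP detection.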
TrxR1 substrate: qHTS Assay for Substrates of Mammalian Selenoprotein Thioredoxin Reductase 1 (TrxR1): qHTS; Thioredoxin reductase 1, cytoplasmic (Rattus norvegicus), O89049; purified TrxR1 substrate turnover, NADPH consumption readout; Potency, µM (top dose mostly 114 µM), for inactives: at the highest dose activity change, negative = substrate turnover; 390,000 compounds, 0.01% hits; AID 588456, 2011; note: % is set by controls: 0 for no effect and ±100 for the full control effect; nearly all actives have a fitted effect of over 50% in size
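Rat TrxR1, dispensed at 90 nM, was prereduced with 400 uM NADPH (final) for 5 min at ~22 deg C, then incubated with compound 15 min before 400 uM selenite. A first-read NADPH fluorescence drop versus no-compound background flagged substrates.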
An asterisk follows results filed as active; ? = inconclusive; · = not tested or not shown; [ ] = dose if it differs, or a comment. Calls come from the whole dose curve; as a rule, active = well fitted curve in the direction sought with a large enough effect; inconclusive = small, poorly fitted or top-dose-only effect, or another doubt; inactive = no such curve, though single readings can be large; an effect the other way counts as inactive or inconclusive. Potency is the fitted concentration of half-maximal effect.

SMILES	Nrf2 ARE act	TrxR1 inh	A549 tox	Nrf2 inh	GALK inhibitor	TrxR1 substrate
Cn1c(=O)c2c(nc(SCC(=O)Nc3ccccc3)n2Cc2ccccc2F)n(C)c1=O	-1%	18%	-10%	7%	·	12%
CCC(=O)NC(=S)Nc1ccccc1C(=O)OC	0%	50µM*	2%	3%	1%	-4%
Cc1ccccc1CC1C(=O)Nc2ccc(Br)cc21 (stereo not given)	8%	12%	4%	-1%	·	-1%
CC(C)(C)C1CCc2c(sc(N)c2C(N)=O)C1 (stereo not given)	4%	-7%	0%	-27%	5%	1%
CCOC(=O)c1c(NC(=O)c2cc3nc(-c4ccc(OC)cc4)cc(C(F)(F)F)n3n2)sc2c1CCC(C)C2 (stereo not given)	-1%	6%[57.1 µM]	-9%	·	·	-1%[57.1 µM]
Cc1ccc(-n2nnnc2SCC(=O)Nc2cccc(NC(=O)c3ccco3)c2)cc1C	2%	14%	-2%	?	0%	2%
N#Cc1nc(Nc2ccc(-c3ccccc3)cc2)nc(NC2CCCC2)n1	·	·	-8%	?	·	·
Cc1ccc(-c2nc(CS(=O)CC(=O)N3CCN(c4ccc(F)cc4)CC3)c(C)o2)cc1 (stereo not given)	5%	?	?	?	-3%	7%
O=C(/C=C/c1ccco1)OCc1nnc(-c2ccc(Cl)cc2)o1	14µM*	-55%	1%	?	0%	-16%[57.1 µM]
CC(C)Cn1c(N)c(C(=O)COC(=O)c2ccccc2C(=O)c2ccccc2)c(=O)n(C)c1=O	0%	22%	-28%	13µM*	·	1%
CC(S(=O)(=O)c1ccccc1)S(=O)(=O)c1ccccc1	-1%	·	·	·	·	·
O=C(CN1C(=O)COc2ccc(S(=O)(=O)N3CCCCCC3)cc21)N1CCN(c2cccc(Cl)c2)CC1	-1%	9%	-7%	-14%	·	-7%
CC1(C)Cc2c(C#N)c(N3CCN(C(=O)c4ccccc4)CC3)nc(-c3ccco3)c2CS1	0%	32µM*	-8%	-20%	-5%	6%
Cc1cccc(-c2nc(CC(=O)Nc3cccc(S(=O)(=O)NC4=NCCC4)c3)cs2)c1	-1%	6%	4%	-16%	·	-5%
Cc1cc2c(s1)c1cnn(Cc3ccc(F)c(F)c3)c(=O)c1n2C	·	·	-2%	13%	·	·
Cc1cccc(N2CCN(C(c3cccs3)c3nnnn3C(C)(C)C)CC2)c1C (stereo not given)	0%	20%	6%	-5%	1%	-1%
CS(=O)(=O)c1nc(S(=O)(=O)c2ccc(Cl)cc2)c(N2CCC3(CC2)OCCO3)s1	10µM*	51%	-4%	?	1%	5%
CCC(C)Sc1ccc(-c2nc3cc(C)ccn3c2NC2CCCCC2)cc1 (stereo not given)	1%	-10%	?	-24%	·	40%
O=[N+]([O-])c1ccc2c(c1)C=C/C2=C/c1ccccc1	·	?	·	·	·	-2%
CC(C)C(Cl)=NOC(=O)Nc1ccc(S(N)(=O)=O)cc1	-3%	0.79µM*	0%	-7%	·	3%[11.4 µM]
Cc1c(CC(=O)N2CCN(C(=O)C3COc4ccccc4O3)CC2)c(=O)oc2cc(O)ccc12 (stereo not given)	1%	89µM*	2%	-6%	6%	871%
N#Cc1c(NC(=O)CSc2ncnc3sccc23)oc(-c2ccco2)c1-c1ccco1	10µM*	-33%[57.1 µM]	-8%	-2%	1%	14%[57.1 µM]
COc1ccc(S(=O)(=O)N2CCCCC2)cc1NC(=O)CCOc1cc(C)ccc1C	-1%	16%	1%	4%	·	-1%
Cc1ccc(NC(=O)c2ccc(Cl)c(S(=O)(=O)N3CCCCCC3)c2)nc1	0%	10%	?	23µM*	·	-2%[57.1 µM]
Cc1[nH]n(-c2ncc(-c3ccc(Cl)cc3)s2)c(=O)c1C(c1ccc(Cl)cc1)C(C#N)C#N (stereo not given)	6%	11µM*	-16%	3%	-4%	-8%
SMILES	Nrf2 ARE act	TrxR1 inh	A549 tox	Nrf2 inh	GALK inhibitor	TrxR1 substrate
O=[N+]([O-])/C(C(Cl)=C(Cl)Cl)=C(\Sc1ccccc1)N1CCCCC1	11µM*	-27%	13%	?	12%	-8%
CC(C)(C)c1ccc(Cn2c(Cc3ccccc3)nc3ccccc32)cc1	4%	16%	-11%	23µM*	·	-7%
COc1cc(OC)c(NC(=O)c2cc3ccccc3cc2O)cc1Cl	23%	-22%	-27%	26µM*	·	-7%
CCOc1ccc(C(NC(=O)/C=C/c2ccco2)c2ccc(OC)c(OC)c2)cc1 (stereo not given)	3%	35µM*	-1%	-14%	-2%	1%
COc1ccc(NC(=O)CN(C)S(=O)(=O)c2ccc3[nH]c4c(c3c2)CCCC4)cc1Cl	5%	16%	-3%	?	·	-5%
COC(=O)c1c(NC(=O)CCCOc2ccc(C)cc2)sc2c1C(C(=O)OC)CC2 (stereo not given)	3%	-23%	-11%	?	·	-9%
Cn1c(SCC(=O)c2ccc(F)cc2)nnc1-c1ccccc1Br	3%	-13%	6%	4%	·	12%[11.4 µM]
CC(=O)Nc1ccc(NC(=O)C(Cc2ccccc2)N2Cc3ccccc3C2=O)cc1 (stereo not given)	0%	19%	1%	20%	·	1%
O=C(Oc1ccc(N(Cc2cccs2)C2=NS(=O)(=O)c3ccccc32)cc1)c1ccco1	0%	10%[57.1 µM]	0%	-22%	-2%	8%[57.1 µM]
CC1(C)CC(=O)c2sc(NC(=O)c3cccs3)nc2C1	0%	-22%	-19%	15µM*	0%	-22%
O=C(NCCc1ccccc1)c1ccc(Cn2c(=O)c3cccn3c3cccnc32)cc1	0%	13%	-3%	12%	·	14%
Cc1[nH]n(-c2ccc(Cl)cc2)c(=O)c1C(=O)c1ccccc1	3%	7%[57.1 µM]	?	21µM*	3%	-5%

Source: PubChem BioAssay
